Potency, viability change, negative = cytotoxic and activity change, negative = cytotoxicity data for 56 molecules are collected here from PubChem BioAssay (Tox21).

“And” between values parts separate entries of the source, which are not always exact repeats. Equal values may be shown once. Records with an inconclusive call do not appear. Values without a mark were called inactive. The source made the active and inactive calls. Calls follow the shape of the dose curve; as a rule, active = well fitted cell-killing curve with a large enough effect in the repeat runs; inconclusive = weak or mixed curves, or effect the other way; inactive = flat fitted curve, though single readings scatter.

A short description of test [1]: cAMP Responsive Elements (CRE) small molecule antagonists, cell-based qHTS assay: qHTS cell viability counter screen (AID 2060913). Also: nearly all actives have a fitted effect of over 40% in size. In short, it runs like this: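 HEK293T CRE-bla, 2,000 cells/well, 18 h preincubation; cpd in DMSO + NKH477 0.25 uM final, 3 h 37 C/5% CO2; LiveBLAzer 2 h RT, then CellTiter-Glo 30 min RT, luminescence.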
(In general: Quantitative high-throughput screening tests each substance at several concentrations.)

Test [2] is described as follows: cAMP Responsive Elements (CRE) small molecule agonists, cell-based qHTS assay: qHTS cell viability counter screen (AID 2060914). Also: nearly all actives have a fitted effect of over 50% in size. In outline:
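Luminescence read-out (CellTiter-Glo, 30 min RT) of ATP-based viability in CRE-bla HEK 293T cells, run in the same wells as the β-lactamase reporter assay after 3 h compound treatment at 37 °C.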
% is scaled to controls: 0 for no effect and ±100 for the full control effect; potency is read from the fitted curve at half-maximal effect.

`CCCCCCCCC`: the Potency entry in test [1] and in test [2] was “inactive” in each case.
For `Cc1cc(N)no1`, the Potency entry in test [1] and in test [2] was “inactive” each time.
For the molecule `COc1ccc2c(c1)c(CC(=O)OC/C=C(\C)CC/C=C(\C)CCC=C(C)C)c(C)n2C(=O)c1ccc(Cl)cc1`, the Potency result in test [1] and in test [2] was “inactive” each time.
Turning to `CCOc1cc(OCC)c(C(=O)CCC(=O)O)cc1OCC`, the Potency result in test [1] and in test [2] was “inactive” throughout.
Take `CCCCCC(C)OC(=O)COc1ccc(Cl)c2cccnc12` (configuration not stated): the Potency entry in test [1] and in test [2] was “inactive” throughout.
In the case of `CC1(C)[C@H]2CC[C@]1(C)C(=O)C2`, the Potency result in test [1] and in test [2] was “inactive” in each case.
As for `C[C@]12C(=O)OC(=O)[C@H]1[C@H]1C=C[C@@H]2C1`, the Potency result in test [1] and in test [2] was “inactive” in each case.
Consider `CC(C)CC(C)(O)C#CC(C)(O)CC(C)C` (configuration not stated), for which the Potency result in test [1] and in test [2] was “inactive” each time.
Regarding `CCc1cccc(C)c1N`, the Potency result in test [1] and in test [2] was “inactive” each time.
With `OCCCCCCO`, the Potency result in test [1] and in test [2] was “inactive” in each case.
As for `CSc1nnc(C(C)(C)C)c(=O)[nH]1`, the Potency entry in test [1] and in test [2] was “inactive” in each case.
For `CCCNC(C)C(=O)Nc1c(C)csc1C(=O)OC` (configuration not stated), the Potency result in test [1] and in test [2] was “inactive” in each case.
Take `COCCOCCOCCOCCOCCO`: the Potency result in test [1] and in test [2] was “inactive” throughout.
Consider `CC(C)CCCC(C)NCCC(C)C` (configuration not stated), for which the Potency entry in test [1] and in test [2] was “inactive” each time.
On to `CN(c1nccc(=O)[nH]1)C1CCN(c2nc3ccccc3n2Cc2ccc(F)cc2)CC1`, for which the Potency entry in test [1] and in test [2] was “inactive” in each case.
Consider `Nc1ccccc1S(=O)(=O)O`, for which the Potency entry in test [1] and in test [2] was “inactive” each time.
As to `O=C(c1ccccc1)C1(O)CCCCC1`, the Potency entry in test [1] and in test [2] was “inactive” throughout.
For the molecule `CCN(CC)CCCC(C)Nc1ccnc2cc(Cl)ccc12` (configuration not stated), the viability change, negative = cytotoxic in test [1] was 4.94% [at 8.39 µM] and -2.8% [at 18.9 µM]. The activity change, negative = cytotoxicity in test [2] was -0.2% [at 8.39 µM] and -0.0045% [at 18.9 µM].
As to `OCCC(F)(F)C(F)(F)C(F)(F)C(F)(F)C(F)(F)C(F)(F)F`, the Potency entry in test [1] and in test [2] was “inactive” throughout.
Regarding `Cc1oncc1C(=O)Nc1ccc(C(F)(F)F)cc1`, the Potency entry in test [1] and in test [2] was “inactive” each time.
Turning to `Cc1ccc2sc3cccc(C)c3c2c1`, the Potency result in test [1] and in test [2] was “inactive” throughout.
Regarding `CCCCOc1ccc(C(=O)CCN2CCCCC2)cc1`, the Potency result in test [1] and in test [2] was “inactive” throughout.
`CO[C@@H]1[C@H](OC(=O)/C=C/C=C/C=C/C=C/C(=O)O)CC[C@]2(CO2)[C@H]1[C@@]1(C)O[C@@H]1CC=C(C)C`: the Potency entry in test [1] and in test [2] was “inactive” throughout.
Take `CCC(C)C(=O)OCCc1ccccc1` (configuration not stated): the Potency result in test [1] and in test [2] was “inactive” throughout.
For `O=S1(=O)CCCO1`, the Potency result in test [1] and in test [2] was “inactive” in each case.
Take `CCN(CCCCOC(=O)c1ccc(OC)c(OC)c1)C(C)Cc1ccc(OC)cc1` (configuration not stated): the Potency result in test [1] and in test [2] was “inactive” in each case.
Consider `CCCCCCCCSCc1cc(C)c(O)c(CSCCCCCCCC)c1`, for which the Potency result in test [1] and in test [2] was “inactive” throughout.
Consider `COCCCOCCCOC`, for which the Potency result in test [1] and in test [2] was “inactive” throughout.
As for `Cc1ccc(/C=N/n2c(-c3ccccc3)csc2=S)cc1`, the Potency result in test [1] and in test [2] was “inactive” in each case.
For the molecule `CC(=O)Oc1ccccc1C(=O)O`, the Potency result in test [1] and in test [2] was “inactive” each time.
As to `CCCc1nn(C)c2c(=O)[nH]c(-c3cc(S(=O)(=O)N4CCN(C)CC4)ccc3OCC)nc12`, the Potency entry in test [1] and in test [2] was “inactive” each time.
For the molecule `C=CC[N+]1([C@H]2C[C@H]3[C@@H]4CC[C@H]5C[C@H](OC(C)=O)[C@@H](N6CCCCC6)C[C@]5(C)[C@H]4CC[C@]3(C)[C@H]2OC(=O)CC)CCCCC1`, the Potency entry in test [1] and in test [2] was “inactive” each time.
`COC(=O)/C=C\C(=O)OC`: the Potency entry in test [1] and in test [2] was “inactive” in each case.
For the molecule `CC(=O)O[C@H]1C[C@@H]2CC[C@@]1(C)C2(C)C`, the Potency entry in test [1] and in test [2] was “inactive” in each case.
For `C=CC(C)(CCC=C(C)C)OC(=O)CC` (configuration not stated), the Potency entry in test [1] and in test [2] was “inactive” each time.
For the molecule `Nc1cc([N+](=O)[O-])ccc1C(=O)O`, the Potency result in test [1] and in test [2] was “inactive” each time.
On to `CN1CCC[C@@H]1c1cccnc1`, for which the Potency result in test [1] and in test [2] was “inactive” throughout.
In the case of `CC(C)COC(=O)COc1cc(Cl)c(Cl)cc1Cl`, the Potency result in test [1] and in test [2] was “inactive” each time.
Take `O=C(O)COCC(=O)O`: the Potency result in test [1] and in test [2] was “inactive” each time.
In the case of `CCCCCC(=O)O`, the Potency entry in test [1] and in test [2] was “inactive” each time.
In the case of `O=S(=O)(O)c1cc(O)c(O)c(S(=O)(=O)O)c1`, the Potency entry in test [1] and in test [2] was “inactive” each time.
Consider `CCCCCCCC=O`, for which the Potency entry in test [1] and in test [2] was “inactive” throughout.
Regarding `C[C@@H]1CCC[C@H](C)N1`, the Potency result in test [1] and in test [2] was “inactive” in each case.
As for `Cc1ccc2ccccc2n1`, the Potency entry in test [1] and in test [2] was “inactive” in each case.
Regarding `CC(C)NCC(O)c1ccc2ccccc2c1` (configuration not stated), the Potency result in test [1] and in test [2] was “inactive” throughout.
Take `Cc1c(N(C)C)c(=O)n(-c2ccccc2)n1C`: the Potency result in test [1] and in test [2] was “inactive” throughout.
Turning to `C1CCSC1`, the Potency result in test [1] and in test [2] was “inactive” throughout.
In the case of `CCCCCCCCCCCCCC[P+](CCCC)(CCCC)CCCC`, the Potency was 60.8 µM (active) and 28.5 µM (active) in test [1]; 60.8 µM (active) and 61.1 µM (active) in test [2].
With `CC(=O)c1ccc([N+](=O)[O-])cc1`, the Potency entry in test [1] and in test [2] was “inactive” throughout.
For the molecule `C=C[Si](OCC)(OCC)OCC`, the Potency result in test [1] and in test [2] was “inactive” each time.
`COc1cc2ncnc(Nc3cccc(Cl)c3)c2cc1OC`: the viability change, negative = cytotoxic in test [1] was 6.79% [at 18.9 µM]. The activity change, negative = cytotoxicity in test [2] was 4.77% [at 18.9 µM].
Take `C1CCCCC1`: the Potency result in test [1] and in test [2] was “inactive” throughout.
Regarding `N#Cc1ccccc1C#N`, the Potency result in test [1] and in test [2] was “inactive” each time.
`CCC(C)C=O` (configuration not stated): the Potency result in test [1] and in test [2] was “inactive” throughout.
As to `C=C(C)C1CCC(C)(O)CC1` (configuration not stated), the Potency result in test [1] and in test [2] was “inactive” in each case.
`O=CO`: the viability change, negative = cytotoxic in test [1] was -5.83% [at 8.39 µM]. The activity change, negative = cytotoxicity in test [2] is -4.64% [at 8.39 µM].
